PubChem BioAssay AID624496 (National Center for Advancing Translational Sciences (NCATS), 2012)
Results filed as inconclusive are left out. Active and inactive are the calls of the source. Calls follow the shape of the dose curve; as a rule, active = well fitted inhibition curve with a large enough effect; inconclusive = small, poorly fitted or top-dose-only effect, or another doubt; inactive = no such curve, though single readings can be large or run the other way.

Target: D(2) dopamine receptor (Homo sapiens) (UniProt P14416)
Sequence (P14416 whole entry, looked up): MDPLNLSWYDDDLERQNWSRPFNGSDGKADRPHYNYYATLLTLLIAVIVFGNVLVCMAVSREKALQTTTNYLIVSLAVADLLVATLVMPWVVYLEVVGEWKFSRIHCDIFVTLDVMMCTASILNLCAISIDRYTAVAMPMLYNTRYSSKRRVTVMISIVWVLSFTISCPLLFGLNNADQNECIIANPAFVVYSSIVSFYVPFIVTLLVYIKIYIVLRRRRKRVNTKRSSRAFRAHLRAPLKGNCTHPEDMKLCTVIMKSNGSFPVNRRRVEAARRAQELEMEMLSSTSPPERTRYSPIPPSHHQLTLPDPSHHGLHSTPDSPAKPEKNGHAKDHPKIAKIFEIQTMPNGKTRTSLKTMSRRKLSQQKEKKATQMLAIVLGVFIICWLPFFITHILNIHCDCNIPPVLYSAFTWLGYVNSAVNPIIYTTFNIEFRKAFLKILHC
Assay: HTS Assay for Allosteric Antagonists of the Human D2 Dopamine Receptor: SAR in Primary Assay.
Settings: HEK293 T-REx D2 cells, calcium flux, dopamine EC80 antagonism; activity, negative = inhibition: at 41.8 µM (top of the series) unless noted
From the text: Dopamine receptors (DARs) are involved in the etiology and/or therapy of a number of neuropsychiatric and endocrine disorders. For instance, all receptor-based antiparkinsonian drugs work via stimulating the D2 DAR subtype whereas all FDA-approved antipsychotic agents are antagonists of this receptor. […] There are three different types of allosteric modulators that we are seeking, two of which will stimulate or augment receptor signaling, allosteric agonists and potentiators, while the third, allosteric antagonists, will attenuate receptor signaling. The present project is looking for compound antagonism after an EC80 addition of dopamine by tracking calcium flux in a […], inducible Hek293 Trex D2 cell line, which act through an allosteric site. NIH Chemical Genomics Center [NCGC] NIH Molecular Libraries Probe Centers Network [MLPCN] MLPCN Grant: NS064831 Assay Submitter (PI): David Sibley
Freshly passaged cells are plated in 1536 well black, clear bottom plates at a density of 4000 cells/well in 3 ul of complete media containing 1x tetracycline inducer. After an overnight incubation at 30 deg C in 5% CO2, cells are loaded with 2 ul of the no wash Calcium Assay Kit (ABD Bioquest) and incubated at room temperature for 30 to 90 minutes. Agonist read: A 10 cycle (1 second/cycle) baseline measurement is taken and then the FDSS online 1536 pintool delivers 23 nl of compound library (as well as dopamine controls) to the plate. The plate is measured for kinetically at 1 cycle/sec for 180 seconds. Following the 180 second read, 1 ul of an EC80 (negative modulation assay) is delivered by an onboard pipette head. Measurements are taken kinetically for an additional 180 seconds.

SMILES	Potency	activity, negative = inhibition
CCN1C(=O)c2ccccc2S(=O)c2ccc(C(=O)NCc3ccc(F)cc3)cc21 (stereo not given)	705 nM (active)	
COc1ccc(NC(=O)c2ccc3c(c2)N(C)C(=O)c2ccccc2S3=O)cc1 (stereo not given)	11200 nM (active)	
COc1ccc(CNC(=O)c2cccc(N3C(=O)c4ccccc4C3=O)c2)cc1		-114%
CN(C)CCCNC(=O)c1ccc2c(c1)N(C)C(=O)c1ccccc1S2=O (stereo not given)		-85.7% [at 4.65 µM] (active)
CCN1C(=O)c2ccccc2S(=O)c2ccc(C(=O)NCc3ccccc3)cc21 (stereo not given)	705 nM (active)	
CCN1C(=O)c2ccccc2S(=O)c2ccc(C(=O)OCc3ccc(OC)cc3)cc21 (stereo not given)	inactive	
CCN1C(=O)c2ccccc2S(=O)c2ccc(NC(=O)Cc3ccc(OC)cc3)cc21 (stereo not given)	705 nM (active)	
CCN1C(=O)c2ccccc2S(=O)c2ccc(C(=O)Nc3ccccc3)cc21 (stereo not given)	141 nM (active)	
CN1C(=O)c2ccccc2S(=O)c2ccc(C(=O)NCc3ccc(Br)cc3)cc21 (stereo not given)	70.5 nM (active)	
CCN1C(=O)c2ccccc2S(=O)c2ccc(C(=O)NCc3ccc(S(C)(=O)=O)cc3)cc21 (stereo not given)	560 nM (active)	
CCN1C(=O)c2ccccc2Sc2ccc(C(=O)NCc3ccc(OC)cc3)cc21	887 nM (active)	
CN1C(=O)c2ccccc2[S@](=O)c2ccc(C(=O)NCc3cccnc3)cc21	177 nM (active)	
CN1C(=O)c2ccccc2[S@](=O)c2ccc(C(=O)NCc3ccc(Br)cc3)cc21	70.5 nM (active)	
CCN1C(=O)c2ccccc2[S@](=O)c2ccc(C(=O)N[C@H](C)c3ccc(Br)cc3)cc21	8870 nM (active)	
CCN1C(=O)c2ccccc2S(=O)c2ccc(C(=O)NCc3cc(OC)c(OC)c(OC)c3)cc21 (stereo not given)		23.4%
CN1C(=O)c2ccccc2[S@](=O)c2ccc(C(=O)NCCc3cccs3)cc21	280 nM (active)	
CN1C(=O)c2ccccc2S(=O)c2ccc(C(=O)NCc3ccc(Cl)cc3)cc21 (stereo not given)	353 nM (active)	
CCCN1C(=O)c2ccccc2S(=O)c2ccc(C(=O)NCc3ccc(OC)cc3)cc21 (stereo not given)	1770 nM (active)	
CN1C(=O)c2ccccc2S(=O)c2ccc(C(=O)NCc3ccccc3)cc21 (stereo not given)	560 nM (active)	
CN1C(=O)c2ccccc2[S@](=O)c2ccc(C(=O)NCCN3CCCC3)cc21	4450 nM (active)	

SMILES	Potency	activity, negative = inhibition
CCN1C(=O)c2ccccc2S(=O)c2ccc(C(=O)NCc3ccc(C)cc3)cc21 (stereo not given)		5.87% [at 4.65 µM]
CCN1C(=O)c2ccccc2S(=O)c2ccc(C(=O)NCc3ccccc3OC)cc21 (stereo not given)		-21.4% (active)
CCN1C(=O)c2ccccc2[S@](=O)c2ccc(C(=O)N[C@H](C)c3ccc4ccccc4c3)cc21	70.5 nM (active)	
CN1C(=O)c2ccccc2S(=O)c2ccc(C(=O)NCCc3cccs3)cc21 (stereo not given)	88.7 nM (active)	
CN1C(=O)c2ccccc2S(=O)c2ccc(C(=O)NCc3cccnc3)cc21 (stereo not given)		-114% [at 4.65 µM] (active)
CCN1C(=O)c2ccccc2S(=O)c2ccc(C(=O)NCc3ccc(C(F)(F)F)cc3)cc21 (stereo not given)	141 nM (active)	
CCN1C(=O)c2ccccc2S(=O)c2ccc(C(=O)NCc3ccc(OC)cc3)cc21 (stereo not given)	88.7 nM (active)	
COc1ccc(CNC(=O)c2ccc3c(c2)C(=O)c2ccccc2C3=O)cc1		-113%
COc1ccc(CNC(=O)c2ccc3c(c2)N(C)C(=O)c2ccccc2S3=O)cc1 (stereo not given)	112 nM (active)	
CCN1C(=O)c2ccccc2S(=O)c2ccc(C(=O)Nc3ccc(OC)cc3)cc21 (stereo not given)	887 nM (active)	
CCN1C(=O)c2ccccc2[S@](=O)c2ccc(C(=O)NCc3ccc(C#N)cc3)cc21	223 nM (active)	
COc1ccc(CNC(=O)c2ccc3c(c2)N(Cc2ccccc2)C(=O)c2ccccc2S3=O)cc1 (stereo not given)	88.7 nM (active)	
CCN1C(=O)c2ccccc2S(=O)c2ccc(C(=O)NCc3ccc(C(C)(C)C)cc3)cc21 (stereo not given)	353 nM (active)	
CN1C(=O)c2ccccc2[S@@](=O)c2ccc(C(=O)NCCc3cccs3)cc21	88.7 nM (active)	
CN1C(=O)c2ccccc2[S@](=O)c2ccc(C(=O)NCc3ccc(Cl)cc3)cc21	445 nM (active)	
CN1C(=O)c2ccccc2S(=O)c2ccc(C(=O)Nc3ccccc3)cc21 (stereo not given)	280 nM (active)	
CCN1C(=O)c2ccccc2S(=O)c2ccc(C(=O)NCc3ccc(SC)cc3)cc21 (stereo not given)	223 nM (active)	
CCN1C(=O)c2ccccc2S(=O)c2ccc(C(=O)NCc3ccc4c(c3)OCO4)cc21 (stereo not given)	112 nM (active)	
CCN1C(=O)c2ccccc2S(=O)c2ccc(NC(=O)Cc3ccc(F)cc3)cc21 (stereo not given)	223 nM (active)	
CN1C(=O)c2ccccc2S(=O)c2ccc(C(=O)NCc3cccc(Cl)c3)cc21 (stereo not given)	280 nM (active)	
